Counter-ions that a name gives are not always drawn.
Each compound was assayed on HeLa (assay: nuclear count per well, robust Z-score vs DMSO; higher = more cells (less toxicity)). Details: 10 µM; 6 h.
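Further: Hoechst-stained nuclei counted by automated confocal imaging of four fields per well in 384-well plates, with the robust Z-score based on the per-plate DMSO median and robust SD.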

Point of comparison: `CCN(CC)CCNC(=O)c1cc(Cl)c(N)cc1OC`, “nuclear count per well” value -0.369. Against it:
- COc1cc2nc(N(C)CCCNC(=O)C3CCCO3)nc(N)c2cc1OC (stereo not given) [Alfuzosin] — higher, 0.548
- CCCCCOc1ccc(-c2cc(-c3ccc(C(=O)N[C@H]4C[C@@H](O)[C@@H](O)NC(=O)[C@@H]5[C@@H](O)[C@@H](C)CN5C(=O)[C@H]([C@H](O)CC(N)=O)NC(=O)[C@H]([C@H](O)[C@@H](O)c5ccc(O)c(OS(=O)(=O)O)c5)NC(=O)[C@@H]5C[C@@H](O)CN5C(=O)[C@H]([C@@H](C)O)NC4=O)cc3)no2)cc1 [Micafungin] — lower, -0.967
- COc1cc(C=C(C#N)C(N)=O)cc(CSc2nc3ccccc3s2)c1O [Tyrphostin AG-825] — higher, 0.276
- CCCCCCCCCCCCCC(=O)N[C@H](C)[C@@H](O)c1ccccc1 [D-erythro-MAPP] — lower, -0.426
- CNCCC=C1c2ccccc2CCc2ccccc21 — higher, 0.249
- O=C(O)CCC/C=C\CC1C(O)CC(O)C1/C=C/C(O)COc1cccc(Cl)c1 (stereo not given) [Cloprostenol] — lower, -0.538
- CCCC(=O)O[C@]1(C(=O)COC(C)=O)CC[C@H]2[C@@H]3C[C@H](F)C4=CC(=O)C=C[C@]4(C)[C@@]3(F)[C@@H](O)C[C@@]21C [Difluprednate] — higher, 0.412
- CCN(CC)C(=O)C1(c2ccccc2)CC1CN (stereo not given) — lower, -0.371
- NCCC(O)(P(=O)(O)O)P(=O)(O)O [Pamidronate Disodium  Pentahydrate (Pamidronic Acid)] — higher, 0.523
- Nc1ncn([C@@H]2O[C@H](CO)[C@@H](O)[C@H]2O)c(=O)n1 [Azacytidine] — higher, 0.175
- CC1(COc2ccc(CC3SC(=O)NC3=O)cc2)CCCCC1 (stereo not given) [Ciglitazone] — higher, 1.14
- CC(C)/N=c1\cc2n(-c3ccc(Cl)cc3)c3ccccc3nc-2cc1Nc1ccc(Cl)cc1 [Clofazimine] — higher, -0.182
- O=NN(CCCl)C(=O)NCCCl [Carmustine] — higher, 0.92
- CCc1cccc2c3c([nH]c12)C(CC)(CC(=O)O)OCC3 (stereo not given) [Etodolac] — lower, -1.07
- O=c1[nH]cnc2c1ncn2[C@H]1CC[C@@H](CO)O1 [Didanosine] — higher, -0.203
- CCOc1cc(CC(=O)N[C@@H](CC(C)C)c2ccccc2N2CCCCC2)ccc1C(=O)O [Repaglinide] — higher, 0.716
- Clc1ccc(C(c2ccccc2Cl)C(Cl)Cl)cc1 (stereo not given) [Mitotane] — lower, -0.735
- O=C1CN(/N=C/c2ccc(-c3ccc([N+](=O)[O-])cc3)o2)C(=O)N1 [Dantrolene sodium salt] — higher, 0.134
- COC1=C(OC)C(=O)c2ccccc2C1=O [2,3-Dimethoxy-1,4-naphthoquinone] — lower, -5.79
- NS(=O)(=O)c1cc2c(cc1Cl)NCNS2(=O)=O [Hydrochlorothiazide] — higher, -0.11
- C[C@@H]1NC(=O)[C@@H](N)CNC(=O)[C@H](C2CCNC(=N)N2)NC(=O)/C(=C/NC(N)=O)NC(=O)[C@H](CNC(=O)CC(N)CCCN)NC1=O.N=C1NCC[C@H]([C@@H]2NC(=O)/C(=C/NC(N)=O)NC(=O)[C@H](CNC(=O)C[C@@H](N)CCCN)NC(=O)[C@H](CO)NC(=O)[C@@H](N)CNC2=O)N1 [Capreomycin Disulfate] — higher, 2.37
- CCNC(=O)CCC/C=C\C[C@@H]1[C@@H](/C=C/[C@@H](O)CCc2ccccc2)[C@H](O)C[C@@H]1O [Bimatoprost] — higher, -0.229
- CCCCCC(O)CCCC(=O)O (stereo not given) [5-Hydroxydecanoate] — higher, 0.658
- C=CC[N+]1([C@H]2C[C@H]3[C@@H]4CC[C@H]5C[C@H](O)[C@@H](N6CCOCC6)C[C@]5(C)[C@H]4CC[C@]3(C)[C@H]2OC(C)=O)CCCC1 [Rocuronium Bromide] — higher, 1.14
- CCCCC[C@H](O)/C=C/C=C\CCCCCCCC(=O)O — higher, -0.297
- CCCCCCCCCCCCCCCCOCC(COP(=O)([O-])OCC[N+](C)(C)C)OC (stereo not given) [1-Hexadecyl-2-methylglycero-3 PC] — higher, -0.31
- CCN(CC)C(=O)/C(C#N)=C/c1cc(O)c(O)c([N+](=O)[O-])c1 [Entacapone] — higher, 0.686
- CO[C@H]1C[C@@H]2CC[C@@H](C)[C@@](O)(O2)C(=O)C(=O)N2CCCC[C@H]2C(=O)O[C@H]([C@H](C)C[C@@H]2CC[C@@H](OCCO)[C@H](OC)C2)CC(=O)[C@H](C)/C=C(\C)[C@@H](O)[C@@H](OC)C(=O)[C@H](C)C[C@H](C)/C=C/C=C/C=C/1C [Everolimus] — lower, -0.691
- C#C[C@]1(O)CC[C@H]2[C@@H]3CCc4cc(OC)ccc4[C@H]3CC[C@@]21C [Mestranol] — lower, -1.59
- C[S+]([O-])c1ccc(-c2nc(-c3ccc(F)cc3)c(-c3ccncc3)[nH]2)cc1 (stereo not given) — higher, 1
- CCC1(c2ccccc2)C(=O)NCNC1=O [Primidone] — higher, 0.218
- CC/C(=C(\c1ccccc1)c1ccc(OCCN(C)C)cc1)c1ccccc1 [Tamoxifen Citrate] — higher, 0.359
- CCCCCCCCCCCCCCCC(=O)N[C@H](CN1CCOCC1)[C@H](O)c1ccccc1 (racemic) — higher, 0.169
- O=C(O)/C(S)=C/c1ccc(I)cc1 — lower, -1.84
- Cc1cnc(C(=O)NCCc2ccc(S(=O)(=O)NC(=O)NC3CCCCC3)cc2)cn1 [Glipizide] — higher, 0.529
- CCCCCC1OC1C/C=C\C/C=C\C/C=C\CCCC(=O)O (stereo not given) [14,15-Epoxyeicosa-5Z,8Z,11Z-trienoic acid] — higher, 0.539
- COc1ccccc1OCC(O)CN1CCN(CC(=O)Nc2c(C)cccc2C)CC1 (stereo not given) — higher, 0.151
- COc1cc(C(C)=O)ccc1OCCCN1CCC(c2noc3cc(F)ccc23)CC1 [Iloperidone] — higher, 0.0344
- COc1ccc(Cl)cc1C(=O)NCCc1ccc(S(=O)(=O)NC(=O)NC2CCCCC2)cc1 [Glibenclamide] — higher, -0.32

Reference: the supplement of paper PMC9844399
